Experimental findings from PubChem BioAssay (NCATS) are described below.

Activity calls are given as the source filed them. The call rests on the fitted dose curve; in most records, active means well fitted curve in the direction sought with a large enough effect; inconclusive means small, poorly fitted or top-dose-only effect, or effect the other way, or another doubt; inactive means no such curve, though single readings can be large or run the other way.

A short description of this experiment: qHTS of Nrf2 Activators: LOPAC Validation (AID 624149). Conditions: Nrf2/ARE reporter cell assay; series mostly up to 46.1 µM. A digest of the protocol:
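AREc32_Fluc cells, 1000/well, OPTI-MEM + 5% FBS, o/n 37 deg C 5% CO2; compound pin-transfer, 24 hr 37 deg C; Steady-Glo 30 min RT, luminescence read.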
(In qHTS, concentration-response curves come from the screen itself.)
For the molecule `CN1CCc2cc(O)c(O)cc2C(c2ccccc2)C1` (stereo unspecified), the molecule was classed as inactive.
In the case of `CCCCCCCC/C=C\CCCCCCCC(=O)NCCO`, the molecule was called inactive.
On to `Oc1cc2c(cc1O)CN(C(=S)NCCc1ccc(Cl)cc1)CCC2`, for which the outcome was inactive.
As to `CNc1ncnc2c1ncn2[C@@H]1O[C@H](CO)[C@@H](O)[C@H]1O`, the molecule was classed as inactive.
For the molecule `NC[C@@H]1O[C@H](C23CC4CC(CC(C4)C2)C3)Cc2c1ccc(O)c2O`, the molecule was called inactive.
As for `C=C[C@H]1CN2CC[C@@H]1C[C@@H]2[C@@H](O)c1ccnc2ccc(OC)cc12`, the entry is “inactive”.
Next, `OC[C@H]1O[C@@H](n2cnc3c(Nc4ccccc4)ncnc32)[C@H](O)[C@@H]1O`: “inactive”.
As for `CCCN(CC1CC1)c1nc(C)nc(Nc2c(Cl)cc(Cl)cc2Cl)c1Cl`, the entry is “inactive”; as for `CC(C)NCC(O)COc1cccc2ccccc12` (stereo unspecified), “inactive”.
`N#C/C(=C\c1ccc(O)c(O)c1)C(=O)NCCCc1ccccc1`: the result was inactive.
For `CN1C2CC(OC(=O)[C@H](CO)c3ccccc3)CC1C1OC12` (stereo partly specified), the molecule was called inactive.
For the molecule `S=C(S)OC1CC2CC1C1CCCC21` (stereo unspecified), the outcome was inactive.
On to `CSc1nc(N)c2ncn([C@@H]3O[C@H](COP(=O)(O)OP(=O)(O)OP(=O)(O)O)[C@@H](O)[C@H]3O)c2n1`, for which the result was inactive.
As for `C[N+]1(C)CCC(OC(=O)C(c2ccccc2)c2ccccc2)CC1`, the result was inactive.
With `Oc1ccc(C2CNCc3sccc32)cc1O` (stereo unspecified), the outcome was inactive.
With `CCNC(=O)[C@H]1O[C@@H](n2cnc3c(N)nc(NCCc4ccc(CCC(=O)O)cc4)nc32)[C@H](O)[C@@H]1O`, the outcome was inactive.
With `COc1ccccc1N1CCN(CCN(C(=O)c2ccc(I)cc2)c2ccccn2)CC1`, the outcome was inactive.
In the case of `Clc1ccc(N2CCN(Cc3c[nH]c4ncccc34)CC2)cc1`, the outcome was inactive.
Take `N#C/C(=C\c1ccc(-c2cc(Cl)ccc2Cl)o1)C(=O)Nc1cccc2ncccc12`: the molecule was classed as inactive.
In the case of `C[N+]1(C)C2CC(OC(=O)[C@H](CO)c3ccccc3)CC1C1OC12` (stereo partly specified), the molecule was classed as inactive.
Take `COc1cccc(C(=O)NCCN2CCN(c3ccc(Cl)cc3)CC2)c1`: the molecule was called inactive.
Take `NC(=S)c1ccc[n+]([C@@H]2O[C@@H](COP(=O)([O-])OP(=O)(O)OC[C@H]3O[C@@H](n4cnc5c(N)ncnc54)[C@H](OP(=O)(O)O)[C@@H]3O)C(O)C2O)c1` (stereo partly specified): the call was inactive.
As to `NC(=S)NCCC[C@H](N)C(=O)O`, the result was inactive.
As for `CC(C)NC[C@@H](O)c1ccc(O)c(O)c1`, the molecule was classed as inactive.
Consider `CC(C)ON([C@@H](C(=O)NO)C(C)C)S(=O)(=O)c1ccc(-c2ccccc2)cc1`, for which the molecule was called inactive.
With `Nc1ncnc2c1ncn2[C@@H]1O[C@H](COP(=O)(O)CP(=O)(O)OP(=O)(O)O)[C@@H](O)[C@H]1O`, the molecule was called inactive.
Consider `COc1ccc(NC(=O)/C=C/c2ccc(Cl)cc2)cc1`, for which the molecule was called inactive.
Next, `Nc1ncnc2c1c(I)cn2[C@@H]1C[C@H](N)[C@@H](O)[C@H]1O`: “inactive”; `N.N.N.N.N.N.N.N.N.N.N.N.N.N.O.O.[Ru+4].[Ru+5].[Ru+5]`: “inactive”; `CCc1c(C(=O)NCCc2ccc(N3CCCCC3)cc2)[nH]c2ccc(Cl)cc12`: “inactive”.
As for `NC(=O)C1=CN(C2OC(COP(=O)(O)OP(=O)(O)OC[C@H]3O[C@@H](n4cnc5c(N)ncnc54)[C@H](OP(=O)(O)O)[C@@H]3O)C(O)C2O)C=CC1` (stereo partly specified), the entry is “inactive”.
